The source of these data is PubChem BioAssay.

Several values for one entry are separate records, joined by “and”; a condition that tells them apart may be missing. Equal values may be shown once. For part of these data: Results with a measured potency or affinity are listed apart. Activity calls are given as the source filed them. Unless noted, the rule behind the calls is not given here.

Assay [1] is described as follows: polyglutamine-triggered caspase-3 activation inhibitors, cell-based (AID 1583). As to conditions: polyglutamine-induced caspase-3 activation, cell assay; stronger effect = higher value;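 tested at 10 µM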.
Assay [2] can be described thus: suppressors of polyQ aggregation in yeast, 75Q-TubU reporter (AID 1593). The following applies: Yeast 75Q polyglutamine aggregation reporter.
Assay [3] in a line: rescue of polyQ-huntingtin neuronal dysfunction in worms, whole organism, C. elegans mechanosensory neurons, N-terminal huntingtin (AID 1599). The following applies: touch response, stronger effect = higher value.
Assay [4] can be described thus: inhibitors of mitochondrial cytochrome c release, biochemical, purified mitochondria (AID 1603).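 Note: mouse liver mitochondria challenged with calcium chloride; signal normalized to the plate average as 100%.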 The following applies: stronger effect = lower value.
Assay [5] can be described thus: inhibitors of polyQ protein aggregation (AID 1604). The following applies: polyglutamine-induced protein aggregation inhibition assay; stronger effect = higher value; tested at 2.5 µM.
Assay [6] in a line: enhancers of glutamate uptake in motor neurons, MN-1 cell line (AID 1612).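 Note: tested at 1 µM final; 0% = mean of DMSO vehicle wells on each plate; positive means more glutamate uptake than control and negative means less.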 As to conditions: MN-1 motor neuron cells, stronger effect = higher value.
Assay [7] can be described thus: reducers of polyQ inclusions in PC12 cells, cell-based, NGF-treated PC12, GFPQ80 (AID 1614).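 Note: lower means fewer inclusions and 0 means no inclusions at all.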 As to conditions: PC12 NGF-treated GFP-polyQ80 inclusion reduction.
Assay [8] is described as follows: suppressors of polyglutamine aggregation in yeast, 75Q-TubH (AID 1616). As to conditions: S. cerevisiae 75Q-TubH polyglutamine aggregation suppression; stronger effect = higher value.
Assay [9] in a line: liver-stage malaria parasite growth inhibition, primary screen, cell-based, HepG2, luciferase luminescence, HepG2 viability (AID 624349; in the data active = parasite load remaining mostly below about 12%, no sharp cut-off; inactive = mostly above about 10%;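 note: 100% = mean of DMSO negative control wells on the same plate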). The following applies: P. berghei liver stage in HepG2, luciferase luminescence, concentration not given here; parasite load remaining: stronger effect = lower value; viability: measured here: HepG2 viability without parasites.
Assay [10] can be described thus: differential killing of epithelial or mesenchymal cells, primary screen, imaging, PC-3E GFP, TEM4-18 mCherry, co-culture (AID 1345086;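 active = compounds killing one labelled cell type while sparing the other, by normalised counts and ratio limits, not self-fluorescent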;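 for all read-outs here: cells exposed to compound for 72 h before imaging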;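 for red/green cell ratio (normalised): normalised mesenchymal count divided by normalised epithelial count so high means epithelial killing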). As to conditions: imaging cell counts, at 1 µM; for red/green cell ratio (normalised): actives lie on both sides.
The subject of assay [11] is Aerobactin synthetase IucA (Klebsiella pneumoniae hvKP1). The experiment in a line: Biochemical IucA enzyme inhibition primary screen of the Spectrum library (AID 1346200).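 Note: 100% = wells without compound and 0% = wells lacking enzyme.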 The following applies: malachite green pyrophosphate, A620, at 8 µM, stronger effect = lower value.
The nature of assay [12]: sensitizers of A549 cells to miR-34 induction, primary screen, imaging, A549 dox-inducible miR-34, nuclei and caspase counts (AID 1347080;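 active = compounds whose cell count with miR-34 switched on is under 0.7 times the count with it off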). The following applies: A549 miR-34 inducible, Hoechst nuclei count, 48 h.
Assay [13] deals with Mitogen-activated protein kinase 7 (Homo sapiens) (UniProt Q13164). The assay is described as follows: ERK5 transactivation activators in reporter cells, primary screen, cell-based, HTS (AID 1508626;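 active = luciferase signal above three times the same-plate solvent-only control wells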;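 note: luciferase driven by Gal4-ERK5 fusion binding five Gal4 sites before minimal TATA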). As to conditions: HeLa Gal4-ERK5 transactivation, 18 h, at 5 µM, stronger effect = higher value.
The mark [14] stands for this setting: measured here: epithelial PC-3E GFP cell survival.
[15] abbreviates: measured here: mesenchymal TEM4-18 mCherry cell survival.
The mark [16] stands for this setting: measured here: relative caspase fold change +Dox/-Dox.
Setting [17] is: measured here: total cells with miR-34 induction, stronger effect = lower value.
Setting [18] is: measured here: total cells without miR-34 induction.

Sequence of Mitogen-activated protein kinase 7 (Homo sapiens) (Q13164 whole entry, looked up, the tested form may be a part): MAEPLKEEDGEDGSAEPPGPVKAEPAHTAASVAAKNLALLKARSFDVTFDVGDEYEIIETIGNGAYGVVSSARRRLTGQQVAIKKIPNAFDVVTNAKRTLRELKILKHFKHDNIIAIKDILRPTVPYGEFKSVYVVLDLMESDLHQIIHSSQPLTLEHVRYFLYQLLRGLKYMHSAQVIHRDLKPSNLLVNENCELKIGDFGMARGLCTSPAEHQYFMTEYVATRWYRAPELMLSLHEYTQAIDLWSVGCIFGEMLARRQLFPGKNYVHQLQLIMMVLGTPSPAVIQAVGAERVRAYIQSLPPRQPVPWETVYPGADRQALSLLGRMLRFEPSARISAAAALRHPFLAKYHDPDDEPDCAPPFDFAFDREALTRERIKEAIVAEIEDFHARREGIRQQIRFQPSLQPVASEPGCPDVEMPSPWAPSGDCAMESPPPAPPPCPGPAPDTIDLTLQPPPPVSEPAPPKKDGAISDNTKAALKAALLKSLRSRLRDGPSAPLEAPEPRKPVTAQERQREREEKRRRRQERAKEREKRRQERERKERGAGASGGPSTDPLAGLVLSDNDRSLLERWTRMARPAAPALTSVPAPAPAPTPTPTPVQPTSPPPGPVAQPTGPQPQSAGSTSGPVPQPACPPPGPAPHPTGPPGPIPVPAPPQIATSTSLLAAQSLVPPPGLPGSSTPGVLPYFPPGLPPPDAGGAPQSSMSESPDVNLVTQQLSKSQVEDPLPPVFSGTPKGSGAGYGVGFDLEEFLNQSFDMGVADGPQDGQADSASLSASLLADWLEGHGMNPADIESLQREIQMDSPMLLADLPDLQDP

For the molecule `NC1C[C@H]1c1ccccc1` (stereo partly drawn), the inhibition in assay [1] is -1.78%. In [2], this molecule had a score of 0.95. In addition, in [3], the rescue above control came out at 2.94. For the same molecule, the cytochrome c release ratio in assay [4] was 0.57. For the same molecule, the inhibition of aggregation in [5] was -4.08%. Further, the glutamate uptake change in assay [6] was determined as 0.89%. The inclusion score in assay [7] is 2. This molecule registered an aggregation suppression score in assay [8] of 1.29. In addition, the parasite load remaining in assay [9] is 139% (inactive) and 41.7% (inactive). Also, the viability in [9] was 72.4% and 86.6%. Also, in [10], the red/green cell ratio (normalised) is 1.23 (inactive). In addition, the normalised cell number stood at 0.99 in assay [10] (setting [14]) and 1.22 in [10] (setting [15]). For the same molecule, the activity remaining in [11] was 123% (inactive). In addition, the values for the fold change in assay [12] (stronger effect = lower value) and in [12] (setting [16]) were 0.916 (inactive) and 1.81, respectively. In addition, the cell count in [12] (setting [17]) came to 11800; in [12] (setting [18]), 12900.

Turning to `CC[C@@]1(O)C[C@H](O[C@H]2C[C@H](N(C)C)[C@H](O)[C@H](C)O2)c2c(cc3c(c2O)C(=O)c2c(O)ccc(O)c2C3=O)[C@H]1C(=O)OC`, the red/green cell ratio (normalised) in assay [10] is 0.85 (inactive). Further, the values for the normalised cell number in assay [10] (setting [14]) and in assay [10] (setting [15]) were 1.07 and 0.9, respectively. The activity remaining in [11] was 96.8% (inactive). Besides, in [13], the luciferase signal was 32 AU (inactive).

For `O=c1c(O)c(-c2ccc(O)c(O)c2)oc2c(O)c(O)cc(O)c12`, in assay [10], the red/green cell ratio (normalised) is 1.09 (inactive). For the same molecule, the normalised cell number in assay [10] (setting [14]) came out at 0.84; in assay [10] (setting [15]) it was 0.91. Further, the activity remaining in assay [11] is 118% (inactive). Besides, the luciferase signal in assay [13] was 48 AU (inactive).

Regarding `C=CCSSCC=C`, the red/green cell ratio (normalised) in assay [10] was 1.09 (inactive). For the same molecule, the normalised cell number in [10] (setting [14]) is 0.87; in assay [10] (setting [15]), 0.95. In assay [11], the activity remaining was 94.6% (inactive).

For the molecule `C=CCN1CC[C@]23c4c5ccc(O)c4OC2C(=O)CC[C@@]3(O)[C@H]1C5` (stereo partly drawn), the inhibition in assay [1] is -6.59%. For the same molecule, the score in [2] came out at 1.27. The rescue above control in [3] is -8.32. The cytochrome c release ratio in [4] was 1.12. Moreover, the inhibition of aggregation in assay [5] was 68.2%. Besides, the glutamate uptake change in assay [6] was -6.41%. Moreover, in assay [7], the inclusion score came out at 2. This molecule also showed an aggregation suppression score in [8] of 1.13. Further, the parasite load remaining in assay [9] was 96.1% (inactive) and 54.5% (inactive). Further, in assay [9], the viability is 79.4% and 88.1%. Further, in [10], the red/green cell ratio (normalised) was 1.09 (inactive). For the same molecule, the normalised cell number in assay [10] (setting [14]) was 1.09; in [10] (setting [15]), 1.19. Also, the activity remaining in [11] is 92.9% (inactive). Besides, the fold change in assay [12] (stronger effect = lower value) is 0.923 (inactive); in assay [12] (setting [16]), 2.03. Besides, the cell count turned out to be 11800 in assay [12] (setting [17]) and 12800 in assay [12] (setting [18]).

For the molecule `CN(CCC(N)CC(=O)N[C@H]1C=CC(n2ccc(N)nc2=O)O[C@@H]1C(=O)O)C(=N)N` (stereo partly drawn), in assay [10] (counts scaled to control wells, 1 = unselective), the red/green cell ratio (normalised) was 0.77 (inactive). In addition, the normalised cell number in assay [10] (setting [14]) came to 1.2; in assay [10] (setting [15]) it was 0.93. For the same molecule, in assay [11], the activity remaining was 109% (inactive).

Take `C[C@H]1OC(O[C@H]2[C@@H](O)CC(O[C@H]3[C@@H](O)C[C@H](O[C@H]4CC[C@]5(C)C6CC[C@]7(C)[C@@H](C8=CC(=O)OC8)[C@@H](O)C[C@]7(O)[C@@H]6CC[C@@H]5C4)O[C@@H]3C)O[C@@H]2C)C[C@H](O)C1O` (stereo partly drawn): the red/green cell ratio (normalised) in [10] was 0.34 (inactive). The normalised cell number in assay [10] (setting [14]) was determined as 0.21; in assay [10] (setting [15]) it was 0.07. Besides, the activity remaining in assay [11] is 115% (inactive).

Regarding `CC1(C)C2CC(=O)[C@]3(C)C(CC[C@@]4(C)[C@H](c5ccoc5)OC(=O)[C@H]5O[C@]543)[C@@]2(C)C(=O)C[C@H]1O` (stereo partly drawn), in assay [10], the red/green cell ratio (normalised) was 0.94 (inactive). Moreover, the normalised cell number in assay [10] (setting [14]) is 1.08; in assay [10] (setting [15]) it was 1.01. The activity remaining in assay [11] is 109% (inactive). The luciferase signal in assay [13] was 36 AU (inactive).
